SW480 rerep: DNA re-replication induction in SW480 cells; actives 1.8% (n = 340,000); Potency, µM (doses to about 46.1 µM), without a hit: top-dose re-replication activation, usual class: activators; SW480 DNA re-replication, Hoechst DNA content imaging, 48 h; AID 624297; note: % of control where 0% means no effect; nearly all actives have a fitted effect of over 55% in size
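First, 250 cells per well were seeded. Next, compound or vehicle (23 nL) was pinned in, plates sat 48 hr at 37 C. Finally Hoechst was added for 40 min before fluorescence scanning.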
KB-3-1 cytotox: KB-3-1 parental cell cytotoxicity. KB-3-1 viability, CellTiter-Glo ATP luminescence, 72 h. Potency, µM (doses to about 46.1 µM), hits mostly cytotoxic. actives 1.4% (n = 400,000). AID 1347075; note: % is set by controls: 0 for no effect and ±100 for the full control effect; nearly all actives have a fitted effect of over 60% in size
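Parental KB-3-1 viability, qHTS format: 72 h compound exposure, 37 °C; CellTiter-Glo; media-only wells and DMSO plates as controls; concentration-effect fits on corrected data.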
HT1080 IDH1KD tx: HT-1080 IDH1 knockdown cell toxicity (counter line) | HT-1080 IDH1 knockdown viability, ATP luminescence, 48 h | Potency, µM (series often up to 46.1 µM), for inactives: at the top dose activity, negative = toxicity, usual class: cytotoxic | actives 2% (n = 360,000) | AID 686971;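 note: 0% = DMSO wells and -100% = cell-free medium wells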
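After a 2 h attachment period, IDH1KD HT-1080 cells took pin-transferred compound for 48 h at 37 °C; ATP-based luminescence after 10 min room-temperature reagent incubation reported viability.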
KB-V1 cytotox: KB-V1 MDR subline cytotoxicity. KB-V1 MDR cells viability, CellTiter-Glo, 72 h. Potency, µM (highest dose often 46.1 µM), most hits filed as cytotoxic. actives 3.4% (n = 400,000). AID 1347076; note: % is set by controls: 0 for no effect and ±100 for the full control effect; nearly all actives have a fitted effect of over 60% in size
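KB-V1 MDR subline cells in DMEM (phenol-red free, 10% FBS) exposed to compounds in qHTS concentration series for 72 h at 37 degrees C. Viability read by CellTiter-Glo luminescence; concentration-effect curves fitted after normalization and correction.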
MCF10A rereplic: induces DNA re-replication in MCF 10a normal breast cells; MCF 10A DNA re-replication, Hoechst nuclear intensity, 48 h; Potency, µM (titrated, usually from 46.1 µM), for inactives: at the highest dose activity, positive = re-replication, usual class: activators; actives 2.9% (n = 350,000); AID 624296; note: % of control where 0% means no effect; nearly all actives have a fitted effect of over 50% in size
HT1080-NT tox: kills 2HG-producing HT-1080-NT fibrosarcoma cells; Potency, µM (titrated, usually from 46.1 µM), for inactives: at the top dose activity, negative = less viability, hits mostly cytotoxic; actives 1.6% (n = 360,000); HT-1080-NT fibrosarcoma viability, CellTiter-Glo ATP luminescence, 48 h;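 note: NT is the 2HG producing partner of a matched IDH1 knockdown line; 0% = DMSO-treated cells and -100% = media-only wells without cells; nearly all actives have a fitted effect of over 55% in size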
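HT-1080-NT fibrosarcoma cells (2HG-overproducing), 750 cells/well in RPMI with 5% FBS, dosed after 2 h and incubated 48 h at 37C. CellTiter-Glo luminescence normalized to DMSO and no-cell wells; concentration-response curves fitted and classed.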
Numbers without * were called inactive; i = inactive; ? = inconclusive; / = no result shown; ! = a repeat was not active; [ ] = another dose, or the depositor's remark. The list is not random: actives were taken first. Their share in the collection is about 7.9%. Calls come from the whole dose curve; as a rule, active = well fitted curve in the direction sought with a large enough effect; inconclusive = small, poorly fitted or top-dose-only effect, or another doubt; inactive = no such curve, though single readings can be large; an effect the other way counts as inactive or inconclusive. Potency is the fitted concentration of half-maximal effect.

SMILES | SW480 rerep | KB-3-1 cytotox | HT1080 IDH1KD tx | KB-V1 cytotox | MCF10A rereplic | HT1080-NT tox
Cc1ccc(Nc2c(-c3ccccn3)nc3ccc(C)cn23)cc1 | 20.6µM* | ? | ? | ? | 11.5% | ?
CN1C(=O)/C(=C\c2cc(N=Nc3ccccc3)ccc2O)SC1=S | -0.6% | ? | -7.5% | ? | 2.91µM* | -7.3%
O=C(O)COc1ccc2oc3c(c2c1)CCCC3 | -24.8% | i | -0.4% | i | 2.06µM* | -3.9%
CCC(=O)n1nc(-c2ccccc2)nc1SCC(=O)Nc1ccc(C)cc1 | -18.9% | i | 2.2% | 20.6µM* | -0.2% | 0.0%
Cc1ccc(N(CC(O)Cn2c3ccccc3c3ccccc32)S(C)(=O)=O)c(C)c1 (stereo not given) | 4.8% | 23.1µM* | ? | 13µM* | ? | 17.8µM*
O=C(c1ccco1)N(CC1CCCO1)c1nc(-c2ccccc2)cs1 (stereo not given) | 25.6% | ? | ? | 23.1µM* | ? | ?
Cc1ccc(NC(=O)CN2C(=O)NC3(CCCCC3C)C2=O)cc1S(=O)(=O)N1CCOCC1 (stereo not given) | / | i | -2.2% | i | / | -0.2%
C#CCN(C[C@@H]1[C@@H](OC(=O)NCc2ccco2)[C@@H](OC(=O)NCc2ccco2)Cn2c(=O)ccc(=O)n21)S(=O)(=O)c1ccc(C)cc1 | / | 16.4µM* | ? | i | / | 14.6µM*
O=C(CNC(=O)c1ccccc1Br)N/N=C/c1cc(Br)ccc1O | 7.31µM* | i | ? | i | ? | ?
COc1ccc(C(=O)NC(c2ccc(OC)c(OC)c2)c2cc(Cl)c3cccnc3c2O)cc1 (stereo not given) | / | i | / | i | / | /
COc1ccc(C(=O)/C=C/c2ccc(OCc3ccccc3)cc2)cc1CSCC(=O)O | ? | i | ? | i | 23.1µM* | ?
O=S(=O)(c1ccc(S(=O)(=O)N2CCN3CCCC3C2)cc1)N1CCCC1 (stereo not given) | -0.6% | i | 3.1% | ? | -1.5% | -0.6%
COc1cc(-c2noc(C)c2-c2ccc3[nH]ccc3c2)cc(OC)c1OC | 2.59µM* | 1.84µM* | 0.0366µM* | 1.84µM*! | ? | 1.03µM*
COc1ccc(C(=O)CCN2CCCCCC2)cc1 | ? | ? | 10µM* | ? | ? | ?
CCOC(=O)c1cccc(NC(=O)CN2C(=O)c3ccccc3Sc3ncccc32)c1 | / | i | / | i | / | /
CCOC(=O)CC(NC(=O)c1cc2cc(Cl)ccc2oc1=O)c1ccc(C)cc1 (stereo not given) | / | i | / | i | / | /
CCC(C)(C)n1nnnc1CN(Cc1ccco1)Cc1cc2cc3c(cc2[nH]c1=O)OCO3 | 15.4% | i | 5.0% | ? | 18.4% | 6.3%
CCCCN(C)C(=O)c1ccc(Nc2nc(C(N)Cc3ccccc3)cs2)nc1 (stereo not given) | / | i | -27.0% | i | / | 23.1µM*
Cc1ccc2onc(CC(=O)N(C)c3ccccc3)c2c1 | / | i | / | i | / | /
Cc1ccc(Oc2nc(CN3CCOCC3)nc3sc4c(c23)CCC(C)C4)cc1C (stereo not given) | 5.4% | ? | 8.5% | 14.6µM* | ? | 3.0%
Cc1cc(=O)n2[nH]c(-c3ccccc3)cc2n1 | -2.5% | i | 0.2% | i | -0.2% | -1.3%
O=[N+]([O-])c1ccc(C2=CSC3=NCCN23)cc1 | -4.4% | i | 1.0% | ? | 1.1% | -5.3%
CCCCCN(C(=O)CCC(=O)OCc1ccc(C(C)C)cc1)c1c(N)n(CCCC)c(=O)[nH]c1=O | 22.3% | i | -14.0% | i | 23.1µM* | -5.5%
CCCCCN(C(=O)CCC(=O)OCc1ccccc1F)c1c(N)n(CCCC)c(=O)[nH]c1=O | -0.5% | ? | 1.2% | i | 3.4% | -1.0%
COc1cccc(-c2cnc(C(O)c3ccc(Cl)cc3)[nH]2)c1 (stereo not given) | / | i | -2.7% | i | / | 4.0%
SMILES | SW480 rerep | KB-3-1 cytotox | HT1080 IDH1KD tx | KB-V1 cytotox | MCF10A rereplic | HT1080-NT tox
Cc1[nH]c2ccccc2c1CCO | -2.9% | i | 6.2% | i | 2.6% | 10.8%
Cc1ccc(SCCCCN2CCNCC2)cc1 | 8.2% | i | -17.2% | i | ? | -20.2%
Cc1cc(C)c(NC(=O)c2c(C)nn(-c3ccc(F)cc3)c2-n2cccc2)c(C)c1 | / | ? | / | i | / | /
Cc1noc(C)c1COc1ccccc1C(=O)N1CCN(S(=O)(=O)c2ccccc2C#N)CC1 | -4.8% | i | -1.2% | 14.6µM* | 3.9% | -3.4%
CCC(C)Nc1nc(-c2ccccn2)nc2ccccc12 (stereo not given) | 5.9% | 14.6µM* | ? | ? | 0.4% | ?
N[C@H]1C(O)O[C@H](CO)[C@@H](O)[C@@H]1O (stereo not given in full) | -19.6% | i | 9.8% | i | 10.7% | 14.4%
CCc1sc(C(=O)Nc2cccc(C(C)=O)c2)cc1C | -223.2% | i | 2.5% | 20.6µM* | -1.0% | 8.3%
O=C(Cc1cccs1)Nc1nc(-c2ccc(F)c(F)c2)cs1 | 2.0% | ? | -5.8% | ? | 8.4% | -6.8%
O=c1c2ccccc2oc2ccc(NCCCN3CCOCC3)cc12 | 1.8% | i | -12.2% | ? | -14.1% | -2.5%
NC(c1csc(Nc2nncc3ccccc23)n1)c1ccccc1Cl (stereo not given) | / | i | -23.3% | i | / | ?
COc1cccc(-c2cnc3c(NC=O)cc(-c4cc(C)c(O)c(C)c4)cn23)c1 | / | 6.51µM* | ? | ? | / | ?
CC(C)n1c(SCC(=O)NCc2ccco2)nc2c1c(=O)n(C)c(=O)n2C | -1.7% | i | -0.4% | i | 16.4µM* | -8.5%
Cc1cccc(C)c1NC(=O)[C@H](C)N | -0.6%[20.6 µM] | / | / | / | 2.8%[20.6 µM] | /
COCCNC(=O)Cn1c(-c2cccs2)cc2cc(Cl)ccc21 | / | i | / | i | / | /
Cc1ccc(S(=O)(=O)N2CCC(=O)c3ccccc32)cc1 | / | i | -1.1% | i | / | -7.5%
COc1ccc(NC(=O)C(Cl)=C(Cl)Cl)cn1 | ? | ? | 23.1µM* | ? | 20.6µM* | 16.4µM*
COc1cc(C2NC(=O)NC(C)=C2C(=O)OCc2ccc(C)cc2)cc(OC)c1OC (stereo not given) | ? | i | -20.1% | i | 0.9% | 6.0%
COC(=O)c1ccc(CNC(=O)CC[C@H]2O[C@@H](n3cc(C)c(=O)[nH]c3=O)C[C@@H]2O)cc1 | / | i | 17.4% | i | / | 29.5%
CC1=NN(c2ccc(C)c(C)c2)C(=O)/C1=C\C=C\c1ccc([N+](=O)[O-])o1 | -16.3% | ? | 16.4µM* | i | 0.2% | ?
COc1ccc(Oc2ccc(/C=C/C(=O)c3ccc(O)cc3)cc2[N+](=O)[O-])cc1 | 7.31µM* | i | ? | ? | 2.91µM* | 23.1µM*
C=CCC[C@@H](Cc1ccc(F)cc1)C(=O)OC[C@@H]1CCCN1C(=O)[C@@H](CC=C)CC(=O)N[C@@H](CO)Cc1ccccc1 | 9.6% | 16.4µM* | -1.0% | i | 17.7% | -25.7%

Source: PubChem BioAssay
